# In PubChem BioAssay (EPA / NIEHS):
# “And” between values parts separate entries of the source, which are not always exact repeats. Equal values may be shown once. Records with an inconclusive call do not appear. The source made the active and inactive calls. The calls were made as follows, unless noted: active = hit-call score of the fitted dose curve at least 0.9, where 1 is the maximum; inactive = score below 0.9.
# How the values were obtained:
# [1] = read-out: NAD(P)H dehydrogenase [quinone] 1 (NQO1), NQO1 (gene 1728); experiment: LTEA_HepaRG_NQO1: Life Technologies and Expression Analysis (LTEA) Assay for NAD(P)H dehydrogenase [quinone] 1 (NQO1) using HepaRG (AID 2283526); settings: mRNA level, 48 h; actives raise or lower the signal
# Summary of the method: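 HepaRG, 48 h post-plating → serum-free induction medium → test chemical 48 h (duplicate, 100 uM top, half-log x8, 0.5% DMSO) → RNA isolation → qRT-PCR, ACTB/GAPDH/POLR2A normalization; bidirectional curve fit vs DMSO baseline.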
# [2] = read-out: Nuclear factor erythroid 2-related factor 2 (Homo sapiens) (UniProt Q16236); experiment: LTEA_HepaRG_NFE2L2: Life Technologies and Expression Analysis (LTEA) Assay for Nuclear factor erythroid 2-related factor 2 (NFE2L2) Transcription Factor using HepaRG (AID 2283527); settings: mRNA level, 48 h; actives raise or lower the signal;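 also: TaqMan qRT-PCR transcript level normalised to ACTB GAPDH and POLR2A housekeeping genes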
# Summary of the method: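 Transcript level of NFE2L2 is the read-out, measured by microfluidic TaqMan qRT-PCR and normalized to three housekeeping genes. Human HepaRG cultures received test chemical for 48 h at up to 100 uM in half-log steps. Gain or loss of signal is fitted relative to 0.5% DMSO.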
# [3] = read-out: succinate dehydrogenase complex iron sulfur subunit B (SDHB), SDHB (gene 6390); experiment: LTEA_HepaRG_SDHB: Life Technologies and Expression Analysis (LTEA) Assay for succinate dehydrogenase complex iron sulfur subunit B (SDHB) using HepaRG (AID 2283528); settings: mRNA level, 48 h; actives raise or lower the signal
# Summary of the method: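 Readout is SDHB transcript level by qRT-PCR, normalised to three housekeeping genes and fitted bidirectionally against 0.5% DMSO vehicle. Human HepaRG cells were treated for 48 h at up to 100 uM.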
# [4] = read-out: solute carrier (SLCO1B1), SLCO1B1 (gene 10599); experiment: LTEA_HepaRG_SLCO1B1: Life Technologies and Expression Analysis (LTEA) Assay for solute carrier (SLCO1B1) using HepaRG (AID 2283530); settings: mRNA level, 48 h; actives raise or lower the signal
# Summary of the method: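 Differentiated human HepaRG cells were exposed for 48 h in serum-free induction medium to eight half-log concentrations, top 100 uM, in 0.5% DMSO. SLCO1B1 mRNA was measured by qRT-PCR, normalized to ACTB, GAPDH and POLR2A, and fitted bidirectionally against DMSO.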
# [5] = read-out: sulfotransferase 2A1 (SULT2A1), SULT2A1 (gene 6822); experiment: LTEA_HepaRG_SULT2A1: Life Technologies and Expression Analysis (LTEA) Assay for sulfotransferase 2A1 (SULT2A1) using HepaRG (AID 2283531); settings: mRNA level, 48 h; actives raise or lower the signal
# Summary of the method: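 HepaRG human liver cells, 48 h exposure in serum-free induction medium to 8 half-log concentrations topping at 100 µM (0.5% DMSO), duplicate wells. SULT2A1 mRNA measured by TaqMan qRT-PCR, normalized to ACTB/GAPDH/POLR2A; bidirectional fit against DMSO.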
# [6] = read-out: Transforming Growth Factor (TGFA), TGFA (gene 7039); experiment: LTEA_HepaRG_TGFA: Life Technologies and Expression Analysis (LTEA) Assay for Transforming Growth Factor (TGFA) using HepaRG (AID 2283532); settings: mRNA level, 48 h; actives raise or lower the signal
# Summary of the method: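 HepaRG (human liver line), 48 h exposure, 8 conc. half-log down from 100 uM, 0.5% DMSO vehicle, duplicates; serum-free induction medium. TGFA mRNA by TaqMan qRT-PCR, ACTB/GAPDH/POLR2A normalization; gain/loss fit vs DMSO.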
# [7] = read-out: Transforming Growth Factor (TGFB1), TGFB1 (gene 7040); experiment: LTEA_HepaRG_TGFB1: Life Technologies and Expression Analysis (LTEA) Assay for Transforming Growth Factor (TGFB1) Transporter using HepaRG (AID 2283533); settings: mRNA level, 48 h; actives raise or lower the signal
# Summary of the method: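 Differentiated HepaRG cells exposed 48 hr in serum-free induction medium to eight half-log concentrations up to 100 uM (0.5% DMSO), duplicate; TGFB1 mRNA by TaqMan qRT-PCR normalised to ACTB, GAPDH, POLR2A; bidirectional fit against DMSO.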
# TIMP1, TIMP1 (gene 7076) = experiment: LTEA_HepaRG_TIMP1: Life Technologies and Expression Analysis (LTEA) Assay for TIMP1 using HepaRG (AID 2283534); settings: mRNA level, 48 h; actives raise or lower the signal;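 also: TaqMan qRT-PCR signal normalized to ACTB GAPDH and POLR2A housekeeping genes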
# Summary of the method: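 Differentiated HepaRG cells exposed 48 h in serum-free induction medium, duplicates, eight half-log concentrations from 100 uM in 0.5% DMSO. TIMP1 mRNA by qRT-PCR normalized to ACTB, GAPDH, POLR2A; bidirectional fitting against DMSO.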
# [8] = read-out: Tumor necrosis factor receptor 1 (TNFRSF1A), TNFRSF1A (gene 7132); experiment: LTEA_HepaRG_TNFRSF1A: Life Technologies and Expression Analysis (LTEA) Assay for Tumor necrosis factor receptor 1 (TNFRSF1A) using HepaRG (AID 2283535); settings: mRNA level, 48 h; actives raise or lower the signal
# Summary of the method: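 Differentiated HepaRG cells in serum-free induction medium, exposed 48 h in duplicate to 8 half-log concentrations up to 100 uM in 0.5% DMSO. TNFRSF1A mRNA by Fluidigm TaqMan qRT-PCR, normalized to ACTB, GAPDH, POLR2A; bidirectional fit.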
# [9] = read-out: Thyroid Hormone Responsive (THRSP), THRSP (gene 7069); experiment: LTEA_HepaRG_THRSP: Life Technologies and Expression Analysis (LTEA) Assay for Thyroid Hormone Responsive (THRSP) using HepaRG (AID 2283536); settings: mRNA level, 48 h; actives raise or lower the signal
# Summary of the method: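 mRNA induction or loss relative to 0.5% DMSO vehicle was fitted bidirectionally across an eight-point curve whose highest exposure was 100 uM. Human HepaRG liver cells received chemicals in duplicate over 48 h before RNA extraction.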
# [10] = read-out: Cellular tumor antigen p53 (Homo sapiens) (UniProt P04637); experiment: LTEA_HepaRG_TP53: Life Technologies and Expression Analysis (LTEA) Assay for Tumor Protein P53 (TP53) using HepaRG (AID 2283537); settings: mRNA level, 48 h; actives raise or lower the signal
# Summary of the method: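 Read-out is TP53 transcript level by microfluidic qRT-PCR, normalised to three housekeeping genes and fitted bidirectionally against DMSO. Human HepaRG cells received compounds for 48 h, highest concentration 100 uM.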
# [11] = read-out: UDP glucuronosyltransferase (UGT1A1), UGT1A1 (gene 54658); experiment: LTEA_HepaRG_UGT1A1: Life Technologies and Expression Analysis (LTEA) Assay for UDP glucuronosyltransferase (UGT1A1) using HepaRG (AID 2283538); settings: mRNA level, 48 h; actives raise or lower the signal
# Summary of the method: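 Readout is UGT1A1 transcript level by qRT-PCR, normalized to three housekeeping genes, after 48 h chemical treatment of HepaRG cells. Concentrations ran from 100 uM down in half-log steps with 0.5% DMSO, and gain or loss relative to DMSO was fitted.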
# [12] = read-out: UDP glucuronosyltransferase (UGT1A6), UGT1A6 (gene 54578); experiment: LTEA_HepaRG_UGT1A6: Life Technologies and Expression Analysis (LTEA) Assay for UDP glucuronosyltransferase (UGT1A6) using HepaRG (AID 2283539); settings: mRNA level, 48 h; actives raise or lower the signal
# Summary of the method: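 Differentiated HepaRG cells, ~100,000/well, were exposed for 48 h in serum-free induction medium with 0.5% DMSO to 8-point half-log series topping at 100 uM, in duplicate. mRNA measured by Fluidigm TaqMan qRT-PCR, normalized to ACTB, GAPDH and POLR2A.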
# [13] = read-out: X-box binding protein 1 (XBP1), XBP1 (gene 7494); experiment: LTEA_HepaRG_XBP1: Life Technologies and Expression Analysis (LTEA) Assay for X-box binding protein 1 (XBP1) using HepaRG (AID 2283540); settings: mRNA level, 48 h; actives raise or lower the signal
# Summary of the method: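 Differentiated human HepaRG cells in serum-free induction medium exposed 48 h in duplicate to eight half-log concentrations up to 100 uM in 0.5% DMSO. XBP1 mRNA measured by Fluidigm TaqMan qRT-PCR, normalized to ACTB, GAPDH, POLR2A; bidirectional fitting against DMSO.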
# [14] = LTEA_HepaRG_LDH_cytotoxicity: Cytotoxicity Assessment in the Life Technologies and Expression Analysis (LTEA) Assay (AID 2283563; active = hit-call score of the fitted dose curve at least 0.9, where 1 is the maximum)
# Summary of the method: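 Differentiated HepaRG cells in serum-free induction medium, exposed 48 h in duplicate to 8 half-log concentrations up to 100 uM in 0.5% DMSO. Cytotoxicity from LDH measured in spent medium, fit relative to DMSO.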
# [15] = ATG_XTT_Cytotoxicity: Cytotoxicity Assessment in the Attagene TRANS-FACTORIAL HepG2 Assay (AID 2283584; active = hit-call score of the fitted dose curve at least 0.9, where 1 is the maximum)
# Summary of the method: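 HepG2 cells transiently transfected with GAL4-UAS multiple reporter units, dosed 24 h; cytotoxicity read by XTT as loss of signal versus DMSO baseline.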
# [16] = TOX21_p53_BLA_p2_viability: Viability Assessment in the Tox21 HCT-116 p53 Agonism Beta-lactamase Assay, Phase 2 (AID 2283591; active = hit-call score of the fitted dose curve at least 0.9, where 1 is the maximum;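 also: compound exposure lasted 16 h at 37 °C; actives lower the ATP signal meaning cytotoxicity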)
# Summary of the method: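 Cytotoxicity readout: CellTiter-Glo ATP luminescence, 30 min at room temperature, after the beta-lactamase read. Cells were HCT116 exposed 16 h at 37C to compounds pin-transferred at 217-fold dilution from DMSO stocks.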
# [17] = target: Cellular tumor antigen p53 (Homo sapiens) (UniProt P04637); experiment: TOX21_p53_BLA_p2_ratio: Tox21 HCT-116 p53 Agonism Beta-lactamase Assay, Ratio, Phase 2 (AID 2283592; active = hit-call score of the fitted dose curve at least 0.9, where 1 is the maximum)
# Sequence of Cellular tumor antigen p53 (Homo sapiens) (P04637 whole entry, looked up): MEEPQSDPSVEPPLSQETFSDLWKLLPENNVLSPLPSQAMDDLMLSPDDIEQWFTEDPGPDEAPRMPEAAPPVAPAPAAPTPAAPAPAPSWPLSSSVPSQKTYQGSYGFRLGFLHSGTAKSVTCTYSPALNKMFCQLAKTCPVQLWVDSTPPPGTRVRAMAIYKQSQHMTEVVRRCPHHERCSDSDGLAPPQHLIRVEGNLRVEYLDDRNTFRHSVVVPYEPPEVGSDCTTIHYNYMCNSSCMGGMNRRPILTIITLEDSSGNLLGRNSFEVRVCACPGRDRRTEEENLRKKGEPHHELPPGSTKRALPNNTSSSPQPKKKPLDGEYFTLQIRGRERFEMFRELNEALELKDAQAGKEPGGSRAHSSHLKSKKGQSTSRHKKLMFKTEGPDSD
# Summary of the method: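 HCT-116 cells with p53-responsive beta-lactamase reporter, 4000 cells/well, preincubated 5 h, then compound in DMSO (217-fold dilution) for 16 h at 37C. CCF4-AM substrate 2 h at room temperature; 460/530 nm emission ratio fitted upward versus DMSO.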
# Sequence of Nuclear factor erythroid 2-related factor 2 (Homo sapiens) (Q16236 whole entry, looked up): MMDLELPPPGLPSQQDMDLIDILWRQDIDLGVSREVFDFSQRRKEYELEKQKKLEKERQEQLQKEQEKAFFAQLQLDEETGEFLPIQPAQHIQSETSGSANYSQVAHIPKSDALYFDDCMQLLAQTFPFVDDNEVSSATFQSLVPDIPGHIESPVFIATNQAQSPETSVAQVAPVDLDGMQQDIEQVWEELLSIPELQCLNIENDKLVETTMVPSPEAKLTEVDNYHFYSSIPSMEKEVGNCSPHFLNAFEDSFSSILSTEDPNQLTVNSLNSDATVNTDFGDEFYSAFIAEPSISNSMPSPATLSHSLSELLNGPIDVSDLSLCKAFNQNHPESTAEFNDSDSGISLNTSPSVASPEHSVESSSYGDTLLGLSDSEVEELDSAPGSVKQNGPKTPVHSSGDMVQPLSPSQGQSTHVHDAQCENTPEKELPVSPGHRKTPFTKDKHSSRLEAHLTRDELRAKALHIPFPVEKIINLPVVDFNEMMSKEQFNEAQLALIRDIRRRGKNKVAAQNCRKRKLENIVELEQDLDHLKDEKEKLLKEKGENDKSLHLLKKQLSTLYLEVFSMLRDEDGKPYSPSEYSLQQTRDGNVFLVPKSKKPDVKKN
structure (smiles),measurement,setting,value
CCN(CC)CCO,outcome,[1],inactive
same,outcome,[2],inactive
same,outcome,[3],inactive
same,outcome,[4],inactive
same,outcome,[5],inactive
same,outcome,[6],inactive
same,outcome,[7],inactive
same,outcome,"TIMP1, TIMP1 (gene 7076)",inactive
same,outcome,[8],inactive
same,outcome,[9],inactive
same,outcome,[10],inactive
same,outcome,[11],inactive
same,outcome,[12],inactive
same,outcome,[13],inactive
same,outcome,[14],inactive
same,outcome,[15],inactive
same,outcome,[16],inactive
CC(C)COC(=O)c1ccccc1C(=O)OCC(C)C,outcome,[1],inactive
same,outcome,[2],inactive
same,outcome,[3],inactive
same,outcome,[4],inactive
same,outcome,[5],inactive
same,outcome,[6],inactive
same,outcome,[7],inactive
same,outcome,"TIMP1, TIMP1 (gene 7076)",inactive
same,outcome,[8],inactive
same,outcome,[9],inactive
same,outcome,[11],inactive
same,outcome,[12],inactive
same,outcome,[13],inactive
same,outcome,[14],inactive
same,outcome,[15],inactive
[Cl-].[Cl-].[Hg+2],outcome,[1],inactive
same,outcome,[2],inactive
same,outcome,[3],inactive
same,outcome,[4],inactive
same,outcome,[5],inactive
same,outcome,[6],inactive
same,outcome,[7],inactive
same,outcome,"TIMP1, TIMP1 (gene 7076)",inactive
same,outcome,[8],inactive
same,AC50,[9],21.8 µM (active)
same,outcome,[10],inactive
same,outcome,[11],inactive
same,outcome,[12],inactive
same,outcome,[13],inactive
same,outcome,[15],inactive
same,AC50,[16],34.8 µM (active) and 7.78 µM (active) and 16.4 µM (active)
Cc1ccc(N)c(N)c1,outcome,[1],inactive
same,outcome,[2],inactive
same,outcome,[3],inactive
same,outcome,[4],inactive
same,outcome,[5],inactive
same,outcome,[6],inactive
same,outcome,[7],inactive
same,outcome,"TIMP1, TIMP1 (gene 7076)",inactive
same,outcome,[8],inactive
same,outcome,[9],inactive
same,outcome,[10],inactive
same,AC50,[11],50 µM (active)
same,outcome,[12],inactive
same,outcome,[13],inactive
same,outcome,[14],inactive
same,outcome,[16],inactive
same,outcome,[17],inactive
